Where “and” joins values, the source holds several entries; their conditions need not be identical. Equal values may be shown once. Records with an inconclusive call do not appear. Calls of active or inactive are those of the source. Unless noted, calls come from the whole dose curve; as a rule, active = well fitted curve in the direction sought with a large enough effect; inconclusive = small, poorly fitted or top-dose-only effect, or another doubt; inactive = no such curve, though single readings can be large; an effect the other way counts as inactive or inconclusive.
Key:
[1] = Cell Viability - BJ (AID 421; calls by dose curve;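 note: potency is the fitted concentration of half-maximal effect; cells exposed to compound for 40 hours at 37 °C before readout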); conditions: BJ fibroblast viability, qHTS
Summary of the method: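 Cytotoxicity in human BJ foreskin fibroblasts is scored as loss of cellular ATP after a 40-hour exposure, measured by luciferase luminescence. Controls are DMSO and 100 uM tamoxifen.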

[2] = Cell Viability - Jurkat (AID 426;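 active = dose-dependent loss of cell ATP signal giving a full or clear fitted curve, ranked by lower potency value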;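 note: potency is the fitted concentration of half-maximal effect; cells exposed to compound for 40 hours at 37 °C before ATP read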); conditions: qHTS
Summary of the method: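 Cytotoxicity taken as drop in cellular ATP (CellTiter-Glo luminescence, 20 min room temperature) after 40 hr, 37C treatment of 5000 Jurkat Clone E6-1 cells per well; concentration-response fitted with Hill equation for AC50.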

[3] = Cell Viability - Hek293 (AID 427;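 active = compounds whose dose-response curve shows a full or clear partial loss of cell viability, called from curve shape rather than a numeric limit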;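 note: potency is the fitted concentration of half-maximal effect; cells exposed to compound for 40 hours at 37 °C before reading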); conditions: qHTS
Summary of the method: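 qHTS, human embryonic kidney (adenovirus-transformed) cells; 40 hr cpd, 37 °C; CellTiter-Glo ATP luminescence. Norm: DMSO = 0, 100 uM tamoxifen = 100% inhibition. Hill-fit AC50.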

[4] = Cell Viability - HepG2 (AID 433; calls by dose curve;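 note: potency is the fitted concentration of half-maximal effect; potency for ATP loss meaning cytotoxicity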); conditions: qHTS
Summary of the method: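 ATP luminescence (CellTiter-Glo) after 40 h compound exposure, 37 °C, HepG2, 1500 cells/well, complete medium. Normalized: DMSO = basal, 100 uM tamoxifen = 100% inhibition. AC50 via standard Hill equation.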

[5] = Cell Viability - MRC5 (AID 434; calls by dose curve;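 note: potency is the fitted concentration of half-maximal effect; cells exposed to compound for 40 hours at 37 °C; potency reflects cytotoxicity seen as loss of intracellular ATP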); conditions: MRC5 lung fibroblast viability, qHTS
Summary of the method: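 Decrease in intracellular ATP, quantified by luciferase light output, reflects compound toxicity toward MRC5 cells exposed for 40 hr in complete culture medium. Concentration-response curves, scaled between DMSO and 100 uM tamoxifen, gave AC50 values.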

[6] = Cell Viability - SK-N-SH (AID 435; calls by dose curve; note: potency is the fitted concentration of half-maximal effect); conditions: SK-N-SH neuroblastoma cell viability qHTS
Summary of the method: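 CellTiter-Glo ATP luminescence, 20 min RT read; cells pre-plated 5 hr, compound 40 hr at 37 °C, 1500 cells/well, complete medium. Normalized DMSO = 0, 100 uM tamoxifen = 100% inhibition; Hill-fit AC50.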

[7] = Cell Viability - N2a (AID 540); conditions: N2a mouse neuroblastoma cell viability; activity change, negative = cytotoxicity: at 92.2 µM (top of the series);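 note: plate controls were DMSO alone for no effect and tamoxifen control for full effect; nearly all actives have a fitted effect of over 45% in size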
Summary of the method: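 CellTiter-Glo ATP luminescence, read 20 min after reagent at room temperature, reported viability following 40 h compound treatment at 37 °C. N2a mouse neuroblastoma cells seeded 1500/well; Hill equation gave AC50.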

[8] = Cell Viability - NIH 3T3 (AID 541); conditions: NIH 3T3 cell viability, qHTS; activity change, negative = cytotoxicity: at 92.2 µM (top of the series);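 note: plate controls were DMSO alone for no effect and tamoxifen positive control for full effect; nearly all actives have a fitted effect of over 25% in size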
Summary of the method: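 Intracellular ATP (CellTiter-Glo luminescence, 20 min at room temperature) measured after 40 hr compound exposure at 37 °C of 1000 NIH 3T3 mouse fibroblasts/well in complete medium; AC50 derived by Hill-equation modelling of qHTS concentration-response curves.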

[9] = Cell Viability - HUV-EC-C (AID 542); note: % is set by controls: 0 for no effect and ±100 for the full control effect; nearly all actives have a fitted effect of over 35% in size
Summary of the method: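 CellTiter-Glo luminescence measured ATP loss in HUV-EC-C cells (1000/well) after 40 hr compound exposure at 37 °C, in complete culture medium. Concentration-response data were Hill-fitted to give AC50.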

[10] = Cell Viability - H-4-II-E (AID 543); note: % is set by controls: 0 for no effect and ±100 for the full control effect; nearly all actives have a fitted effect of over 35% in size
Summary of the method: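 CellTiter-Glo luminescence (intracellular ATP) measured after 40 h compound exposure at 37 °C in H-4-II-E rat hepatoma cells seeded at 1500/well. Values are AC50s fitted with the standard Hill equation.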

[11] = Cell Viability - SH-SY5Y (AID 544); conditions: SH-SY5Y neuroblastoma cell viability; viability change, negative = cytotoxic: at 92.2 µM (top of the series); note: nearly all actives have a fitted effect of over 55% in size
Summary of the method: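 Cytotoxicity measured via ATP-dependent luciferase luminescence (CellTiter-Glo) following 40 h, 37 °C exposure of 1500 SH-SY5Y cells per well. Concentration-response data were fitted with the standard Hill equation to give AC50.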

[12] = Cell Viability - Renal Proximal Tubule (AID 545); conditions: renal proximal tubule cells viability, primary cells of rat origin; activity change, negative = cytotoxicity: at 91.7 µM (top of the series); note: nearly all actives have a fitted effect of over 40% in size
Summary of the method: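 Rat kidney proximal tubule cells, freshly isolated; 1000 cells/well, 5 hr settle, compound 40 hr 37 °C. CellTiter-Glo 20 min RT, luminescence read. AC50 by standard Hill fit.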

[13] = Cell Viability - Mesenchymal (AID 546); conditions: mesenchymal cells viability, qHTS; activity change, negative = cytotoxicity: at 91.7 µM (top of the series);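 note: cells exposed to compound for 40 hours before reading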
Summary of the method: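 In this qHTS cytotoxicity format, glomerulus-derived human mesenchymal kidney cells received compound for 40 hr, then luciferase-based ATP quantitation. Concentration-response data were fitted with the Hill equation.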

[14] = Cellular Toxicity (caspase-3) HepG2 (AID 654);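 note: cells exposed to compound for 16 hours before reading; 0% = DMSO alone and 100% = caspase signal from 100 µM tamoxifen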
Summary of the method: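 Caspase 3/7 activation is measured as a luminescence increase (aminoluciferin substrate) after 16 h compound exposure of human hepatocarcinoma HepG2 cells. AC50 values are Hill fits, scaled between DMSO baseline and 100 uM tamoxifen stimulation.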

[15] = Cellular Toxicity (caspase-3) Jurkat (AID 655); conditions: Jurkat caspase-3 activation, luminescence; caspase-3 activation: at 92.2 µM (top of the series), DMSO = 0%, tamoxifen = 100%;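 note: cells exposed to compound for 16 h at 37 °C before reading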
Summary of the method: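 Luminescent caspase-3/7 readout (aminoluciferin substrate cleavage) in human T-cell leukemia Jurkat cells after 16 hr compound exposure. Concentration-response normalized to DMSO and 100 uM tamoxifen; AC50 by standard Hill equation.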

[16] = Cellular Toxicity (caspase-3) HUV-EC-C (AID 656)
Summary of the method: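 Luminescent caspase-3/7 activation (aminoluciferin substrate cleavage) in HUV-EC-C cells after 16 hr compound exposure, 37°C. Signal normalized to DMSO basal and 100 uM tamoxifen as 100%; AC50 from concentration-response fitted with the Hill equation.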

[17] = Cellular Toxicity (caspase-3) BJ (AID 658); conditions: Potency: caspase-3 activation;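 note: cells exposed to compound for 16 hours; 0% = DMSO basal and 100% = 10 µM staurosporine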
Summary of the method: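 Plated BJ cells (1000/well) rested 5 hr, received compound for 16 hr at 37 °C, then Caspase-Glo 3/7 reagent for 1 hr at room temperature before luminescence reading.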

[18] = Cellular Toxicity (caspase-3) MRC-5 (AID 659);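 note: 0% = DMSO basal and 100% = 10 µM staurosporine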
Summary of the method: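 Apoptosis readout in MRC-5 cells: luciferase light generated after caspase 3/7 cleaves a peptide-aminoluciferin substrate, measured post 16 hr compound incubation at 37 °C.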

[19] = Cellular Toxicity (caspase-3) Mesangial (AID 660); conditions: mesangial cells, normalized: DMSO 0%, 100 µM tamoxifen 100%; at 91.7 µM (top of the series);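 note: combined caspase 3 and 7 activity read by Caspase-Glo luminescence; cells exposed to compound for 16 h before the caspase read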
Summary of the method: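 Caspase 3/7 activation measured by Caspase-Glo 3/7 luminescence (20 min, room temperature) following 16 h exposure of mesangial cells (1000/well); AC50 from Hill-equation fit, normalized to DMSO and 100 uM tamoxifen.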

[20] = Cellular Toxicity (caspase-3) SK-N-SH (AID 661); conditions: SK-N-SH caspase-3 activation, qHTS; caspase-3 activation: at 91.7 µM (top of the series), DMSO as zero, staurosporine as full;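 note: cells exposed to compound for 16 hours; 0% = DMSO basal and 100% = 10 µM staurosporine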
Summary of the method: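 Caspase 3/7 activation was read by luminogenic substrate cleavage after 16 hour treatment of SK-N-SH cells. Signal was scaled between DMSO and 10 uM staurosporine, and concentration-response data were fitted with the Hill equation for AC50.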

[21] = Cellular Toxicity (caspase-3) H-4-II-E (AID 663); conditions: H-4-II-E rat hepatoma; Potency: caspase-3 activation; caspase-3 activation: at 92.2 µM (top of the series), scaled: DMSO 0%, 100 µM tamoxifen 100%;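 note: cells exposed to compound for 16 hr before readout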
Summary of the method: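 Caspase 3/7 activation measured in H-4-II-E cells in complete culture medium after 16 hr treatment at 37 °C, using luciferase-coupled substrate readout; AC50 values come from Hill-equation fits of normalized concentration-response data.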

[22] = Cellular Toxicity (caspase-3) Hek293 (AID 664); conditions: HEK293 caspase-3 activation, DMSO = 0%, 100 µM tamoxifen = 100%; at 92.2 µM (top of the series);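 note: cells exposed to compound for 16 h at 37 °C before readout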
Summary of the method: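 Concentration-response qHTS: caspase 3/7 activation measured by luminescent aminoluciferin substrate cleavage after 16 h compound exposure of Hek 293 cells. AC50 from Hill equation, with DMSO as basal and 100 uM tamoxifen as 100%.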

[23] = Cellular Toxicity (caspase-3) N2a (AID 665); conditions: Potency: caspase-3 activation;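 note: compound exposure lasted 16 h at 37 °C before readout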
Summary of the method: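 Caspase-3/7 activation measured as luminescence from Caspase-Glo reagent (1 h, room temperature) after 16 h compound exposure of mouse N2a cells. AC50 values from Hill-equation concentration-response, scaled between DMSO and 10 uM staurosporine.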

[24] = Cellular Toxicity (caspase-3) NIH 3T3 (AID 666);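 note: 0% = DMSO basal and 100% = 100 µM tamoxifen stimulation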
Summary of the method: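 Caspase-Glo 3/7 luminescence reported caspase activation in 1000 NIH 3T3 cells/well after 16 h compound exposure at 37 C. DMSO set basal and 100 uM tamoxifen set 100% stimulation; concentration-response modeled with the Hill equation for AC50.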

[25] = Cellular Toxicity (caspase-3) Renal Proximal Tubule (AID 667);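 note: cells exposed to compound for 16 hours at 37 °C before detection; 0% = DMSO basal and 100% = 10 µM staurosporine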
Summary of the method: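 Luminescent caspase 3/7 signal from peptide-aminoluciferin cleavage measures apoptosis in freshly isolated rat kidney proximal tubule cells after 16 h compound exposure. Concentration-response data are normalized to DMSO and 10 uM staurosporine, and AC50 values come from Hill equation fits.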

[26] = Cell Viability - LYMP2-001 (AID 921);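 note: 0% = DMSO only and full inhibition = tetraoctylammonium bromide control wells; nearly all actives have a fitted effect of over 70% in size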
Summary of the method: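 CellTiter-Glo luminescence (intracellular ATP) after 24 hr compound exposure at 37 C, 2500 lymphoblastoid cells/well in complete medium. AC50 fitted with standard Hill equation; tetraoctylammonium bromide positive control.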

[27] = MultiTox-Fluor Cytotoxicity Assay - LYMP1-001 - Dead Cells (AID 946)
Summary of the method: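 Seed 2500 LYMP1-001 cells/well, incubate 5 hr at 37 C; add compound, 16 hr at 37 C; add MultiTox-Fluor reagent, 60 min RT; read dead-cell fluorescence Ex/Em=485/520. Normalize to DMSO and 15 uM tetraoctylammonium bromide.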

[28] = Cell Viability - LYMP1-002 - Assay at 16 hr (AID 948);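 note: 0% = DMSO alone and full effect = 92 µM tetraoctylammonium bromide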
Summary of the method: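 LYMP1-002 human lymphoblastoid cells, 2500/well; 5 hr 37 C; cpd 16 hr 37 C; CellTiter-Glo 30 min RT; luminescence (ATP). Concentration-response, Hill-fit AC50. Pos ctrl tetraoctylammonium bromide.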

[29] = MultiTox-Fluor Cytotoxicity Assay - LYMP1-002 - Live Cells (AID 955);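 note: cells exposed to compound for 16 hours; % is set by controls: 0 for no effect and ±100 for the full control effect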
Summary of the method: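 After 16 h compound exposure at 37 C, live LYMP1-002 lymphoblastoid cells (2500/well) were quantified by cleavage of cell-permeant GF-AFC substrate, read at 405/510 nm after 60 min. Concentration-response fitted with Hill equation for AC50.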

[30] = MultiTox-Fluor Cytotoxicity Assay - LYMP1-002 - Dead Cells (AID 960); note: nearly all actives have a fitted effect of over 60% in size
Summary of the method: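 Dead-cell fluorescence (Ex/Em 485/520) after 16 h compound exposure at 37 C of LYMP1-002 lymphoblastoid cells in complete medium; AC50 by Hill equation, with data scaled between DMSO and 15 uM tetraoctylammonium bromide.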

[31] = MultiTox-Fluor Cytotoxicity Assay - LYMP1-003 - Dead Cells (AID 961); note: nearly all actives have a fitted effect of over 70% in size
Summary of the method: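 LYMP1-003 lymphoblastoid, 2500 cells/well, 5 hr settle then 16 hr cpd at 37 C; MultiTox-Fluor reagent 60 min RT; Ex/Em 485/520 dead-cell signal; norm. DMSO = 0%, 15 uM tetraoctylammonium bromide = 100%; Hill AC50.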

[32] = MultiTox-Fluor Cytotoxicity Assay - LYMP1-003 - Live Cells (AID 962);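 note: cells exposed to compound for 16 hours at 37 °C; 0% = DMSO only and full loss = 92 µM tetraoctylammonium bromide; cytotoxic hits lower the live-cell protease signal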
Summary of the method: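 Live-cell protease activity (GF-AFC substrate, 405/510 nm, 60 min at room temperature) after 16 h, 37 C compound exposure of human lymphoblastoid LYMP1-003 cells; concentration-response fitted to the Hill equation for AC50.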

[33] = Cell Viability - LYMP1-003 - Assay at 24 hr (AID 963);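 note: plate controls were DMSO only for no effect and tetraoctylammonium bromide positive control for full effect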
Summary of the method: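 Concentration-response qHTS: ATP loss measured by CellTiter-Glo luminescence after 24 h compound exposure at 37 C. Cells were LYMP1-003 human lymphoblastoid, 2500 per well. AC50 derived via standard Hill equation modeling.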

[34] = Cell Viability - LYMP1-003 - Assay at 40 hr (AID 964); note: % is set by controls: 0 for no effect and ±100 for the full control effect; nearly all actives have a fitted effect of over 60% in size
Summary of the method: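 Viability is taken as cellular ATP, read by CellTiter-Glo luminescence after 40 h of compound exposure at 37 C. Cells: human lymphoblastoid line LYMP1-003 at 2500/well; AC50 values derived by Hill-equation fitting of concentration-response data.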

[35] = Cell Viability - LYMP2-003 (AID 965);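 note: cells exposed to compounds for 24 h before reading; 0% = DMSO only and full effect = 92 µM tetraoctylammonium bromide; nearly all actives have a fitted effect of over 50% in size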
Summary of the method: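 CellTiter-Glo luminescence (cellular ATP) after 24 h compound exposure at 37 C in complete medium; 2500 cells/well, 5 h settling beforehand. Concentration-response fitted to standard Hill equation for AC50. Tetraoctylammonium bromide served as positive control.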

[36] = Cell Viability - LYMP2-004 (AID 966);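 note: plate controls were DMSO only for no effect and tetraoctylammonium bromide control for full effect; nearly all actives have a fitted effect of over 65% in size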
Summary of the method: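 AC50 values come from Hill modelling of concentration-dependent loss of intracellular ATP, measured by CellTiter-Glo luminescence. Human LYMP2-004 lymphoblastoid cells (2500/well) were exposed to compound for 24 h at 37 C.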

[37] = Cell Viability - LYMP2-009 (AID 968);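 note: 0% = DMSO alone and the full-kill end = tetraoctylammonium bromide at 92 µM; nearly all actives have a fitted effect of over 55% in size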
[38] = Cell Viability - LYMP2-011 (AID 969);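 note: 0% = DMSO only and full inhibition = 92 µM tetraoctylammonium bromide; nearly all actives have a fitted effect of over 60% in size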
Summary of the method: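 Cytotoxicity qHTS with ATP content as read-out: lymphoblastoid cells (2500/well) exposed to compound for 24 h at 37 C, then luciferase luminescence measured. Concentration-response data fitted with the standard Hill equation to give AC50.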

CN1[C@H]2CC(OC(=O)[C@H](CO)c3ccccc3)C[C@H]1[C@H]1O[C@H]12 (stereo partly drawn)
inactive: Potency [1] > 92 µM | Potency [2] > 92 µM | Potency [3] > 92 µM | Potency [4] > 92 µM | Potency [5] > 92 µM | Potency [6] > 92 µM | Potency [7] | Potency [8] | Potency [9] | Potency [10] | Potency [11] | Potency [12] | Potency [13] | Potency [14] | Potency [15] | Potency [16] | Potency [17] | outcome [18] | caspase-3 activation [19] -0.382% and 0.0869% | caspase-3 activation [20] -1.73% and -0.623% | caspase-3 activation [21] 0.771% and -1.21% | caspase-3 activation [22] -1.68% and 4.08% | Potency [23] | Potency [24] | outcome [25] | Potency [26] | Potency [27] | Potency [28] | Potency [29] | Potency [30] | Potency [31] | Potency [32] | Potency [33] | Potency [34] | Potency [35] | Potency [36] | Potency [37] | Potency [38]

Source: PubChem BioAssay (NCATS)
